High-throughput results from PubChem BioAssay.
An excerpt weighted towards active compounds, which were near 3.8% of everything screened.
HT1080-NT tox: kills 2HG-producing HT-1080-NT fibrosarcoma cells. HT-1080-NT fibrosarcoma viability, CellTiter-Glo ATP luminescence, 48 h. Potency, µM (doses to about 46.1 µM), for inactives: at the top dose activity, negative = less viability, hits mostly cytotoxic. actives 1.6% (n = 360,000);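 also: NT is the 2HG producing partner of a matched IDH1 knockdown line; 0% = DMSO-treated cells and -100% = media-only wells without cells; nearly all actives have a fitted effect of over 55% in size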
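Luminescent CellTiter-Glo readout after 48 hours of compound exposure at 37 degrees C defined viability of HT-1080-NT cells. Activity was normalized to DMSO wells and cell-free media wells; concentration-response curves were fitted and assigned curve classes.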
S2 tox: cell viability loss in ATXN counter-screen; S2 cells (HEK-293 line with an ATXN2-luciferase reporter) viability, CellTiter-Fluor protease fluorescence, 24 h; Potency, µM (titrated, usually from 56.7 µM), actives largely listed as cytotoxic; actives 0.49% (n = 400,000); AID 651635; also: nearly all actives have a fitted effect of over 40% in size
ATXN2 expr inh: ATXN2 expression inhibition | actives 0.72% (n = 360,000) | AID 1745845 | HEK-293 ATXN2-luciferase reporter, luminescence, 24 h | Potency, µM (series often up to 57 µM), without a hit: at the highest dose activity change, negative = inhibition, hits mostly inhibitors; also: % is scaled to controls: 0 for no effect and ±100 for the full control effect; nearly all actives have a fitted effect of over 55% in size
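qHTS (up to 57 uM final) was run with 24 h compound exposure of reporter cells at 37 °C. Each well was multiplexed: SteadyGlo luminescence measured ATXN2-luciferase expression after a fluorogenic Gly-Phe-AFC viability readout (25 uM final).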
HepG2 viability: HepG2 cytotoxicity, counter-screen for TGF-b inhibitors. HepG2 CAGA-GFP viability, ATP luminescence, 18 h. Potency, µM (top dose mostly 46.1 µM), inactives show at the highest dose activity change, negative = cytotoxicity, most hits filed as cytotoxic. actives 0.76% (n = 410,000). AID 588856
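CellTiter-Glo luminescence gave cytotoxicity after 18 hours at 37 degrees C. The cells were HepG2 CAGA-GFP in 1% FBS DMEM, stimulated with 500 pg/mL TGF-beta after compound addition. %Activity was normalised to no-cell wells (complete cell-killing) and DMSO (no toxicity), and curves were fitted and classified.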
TGFb inhibitor: TGF-b pathway inhibition; actives 1.2% (n = 410,000); Potency, µM (highest dose often 46.1 µM), for inactives: top-dose activity, negative = inhibition, hits mostly inhibitors; HepG2 CAGA-GFP TGF-b/SMAD3 reporter, GFP fluorescence, 18 h; TGF-beta stimulated, 500 pg/mL final; also: % is scaled to controls: 0 for no effect and ±100 for the full control effect; nearly all actives have a fitted effect of over 65% in size
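First, reporter cells (HEPG2 CAGA-GFP) rested 2 h at 37 degrees C. Next, compounds were pinned in and TGF-beta added to 500 pg/mL final. After 18 h, GFP was imaged per cell and summed per well.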
HT1080 IDH1KD tx: HT-1080 IDH1 knockdown cell toxicity (counter line); HT-1080 IDH1 knockdown viability, ATP luminescence, 48 h; Potency, µM (doses to about 46.1 µM), inactives show at the highest dose activity, negative = toxicity, hits mostly cytotoxic; actives 2% (n = 360,000);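 also: 0% = DMSO wells and -100% = cell-free medium wells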
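HT-1080-IDH1KD cells (IDH1 knocked down), 750/well in RPMI with 5% FBS, treated with compound 48 h at 37 degrees C. Viability by CellTiter-Glo luminescence, normalised to DMSO and no-cell wells; concentration-response curves classed.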
* hit, by the source's call. Calls follow the shape of the dose curve; as a rule, active = well fitted curve in the direction sought with a large enough effect; inconclusive = small, poorly fitted or top-dose-only effect, or another doubt; inactive = no such curve, though single readings can be large; an effect the other way counts as inactive or inconclusive. Potency is read from the fitted curve at half-maximal effect.

Results for CC(=O)c1ccc(C(=O)NCC2Cc3cccc(-c4ncccn4)c3O2)cc1 (stereo unspecified) ?
S2 tox: inactive

What do the screens show for `Cc1cnc(C(=O)NNC(=O)c2ccc(Br)cc2)cn1`?
HT1080-NT tox: inconclusive; S2 tox: inactive; ATXN2 expr inh: inconclusive; HepG2 viability: -6%; TGFb inhibitor: -2%; HT1080 IDH1KD tx: 21µM*

What do the screens show for `O=C1NC(c2cccc(OCc3ccccc3)c2)Nc2ccccc21` (stereo unspecified)?
HT1080-NT tox: inconclusive; S2 tox: inconclusive; ATXN2 expr inh: -11%; HepG2 viability: 1%; TGFb inhibitor: inconclusive; HT1080 IDH1KD tx: 0.58µM*

What do the screens show for `CC1=NN(C(=O)c2cccc(Cn3nc(C)c([N+](=O)[O-])c3C)c2)C(O)(C(F)(F)F)C1` (stereo unspecified)?
HT1080-NT tox: 7.9µM*; S2 tox: inactive; ATXN2 expr inh: -14%; HepG2 viability: -17%; TGFb inhibitor: -9%; HT1080 IDH1KD tx: 5µM*

Results for CC(/C=N/NC(=O)CSc1nc(C)cc(C)n1)=C\c1ccccc1 ?
HT1080-NT tox: 1%; S2 tox: inactive; ATXN2 expr inh: -13%; HepG2 viability: -1%; TGFb inhibitor: 65%; HT1080 IDH1KD tx: -1%

Results for COc1cc(OC)c(C(=O)N(Cc2ccco2)Cc2cccs2)cc1OC ?
HepG2 viability: -7%; TGFb inhibitor: -4%

How did O=C(c1cc2c(s1)CCCC2)N1CCN(S(=O)(=O)c2ccccc2)CC1 do in these assays?
HT1080-NT tox: 1%; S2 tox: inactive; ATXN2 expr inh: 4%; HepG2 viability: 10µM*; TGFb inhibitor: 0%; HT1080 IDH1KD tx: -3%

What do the screens show for `O=C1NN=C(c2ccc(Cl)cc2)CC1c1cccc(Br)c1` (stereo unspecified)?
HT1080-NT tox: inconclusive; S2 tox: inactive; ATXN2 expr inh: -30%; HepG2 viability: -14%; TGFb inhibitor: 10µM*; HT1080 IDH1KD tx: inconclusive

Results for O=C(N/N=C\C=C\c1ccc([N+](=O)[O-])o1)c1cccs1 ?
HT1080-NT tox: inconclusive; S2 tox: inactive; ATXN2 expr inh: -20%; HepG2 viability: -135%; TGFb inhibitor: inconclusive; HT1080 IDH1KD tx: 13µM*

What do the screens show for `COc1ccccc1N1CCN(Cc2cc3c(cc2O)OCO3)CC1`?
HT1080-NT tox: 0%; S2 tox: inactive; ATXN2 expr inh: 8%; HepG2 viability: -23%; TGFb inhibitor: 1%; HT1080 IDH1KD tx: 13%

Results for CSc1ccc(C2NC(=O)c3ccccc3N2)cc1 (stereo unspecified) ?
HT1080-NT tox: 18µM*; S2 tox: inactive; ATXN2 expr inh: 30%; HepG2 viability: 2%; TGFb inhibitor: -9%; HT1080 IDH1KD tx: 9.2µM*

What do the screens show for `COc1cccc(NC(=O)c2cc(Cl)nnc2Cl)c1`?
HT1080-NT tox: 12µM*; S2 tox: inconclusive; ATXN2 expr inh: -60%; HepG2 viability: -30%; TGFb inhibitor: -11%; HT1080 IDH1KD tx: inconclusive

How did COc1ccc(CN2CCC(C(=O)Nc3ccc(Oc4ccccc4)nc3)CC2)cc1F do in these assays?
HT1080-NT tox: 0%; S2 tox: inactive; ATXN2 expr inh: -13%; HepG2 viability: -26%; TGFb inhibitor: 0%; HT1080 IDH1KD tx: -1%

Results for CCc1nc2c(OCc3ccc(C(F)(F)F)cc3)cccn2c1N(C)C(C)=O ?
HT1080-NT tox: 14%; S2 tox: inactive; ATXN2 expr inh: -15%; HepG2 viability: -11%; TGFb inhibitor: -6%; HT1080 IDH1KD tx: 5%

Results for CC(C)Cc1cc(C(=O)Nc2ccc(Br)cc2)no1 ?
HT1080-NT tox: 1%; S2 tox: inactive; ATXN2 expr inh: 53%; HepG2 viability: -27%; TGFb inhibitor: -12%; HT1080 IDH1KD tx: -7%

What do the screens show for `O=C(c1ccc2c(c1)OCO2)N(Cc1cc2cc3c(cc2nc1N1CCOCC1)CCC3)CC1CCCO1` (stereo unspecified)?
S2 tox: inactive

What do the screens show for `Cc1ccccc1Cn1c(=N)n(CC(=O)c2ccco2)c2ccccc21`?
HT1080-NT tox: inconclusive; S2 tox: inactive; ATXN2 expr inh: -23%; HepG2 viability: -24%; TGFb inhibitor: 10µM*; HT1080 IDH1KD tx: inconclusive

Results for Clc1nc(NCc2ccco2)c2ccccc2n1 ?
HepG2 viability: -14%; TGFb inhibitor: 1%

Results for CCN1CCCC1CNC(=O)c1cnn(-c2nccc(-c3cccs3)n2)c1C(C)C (stereo unspecified) ?
S2 tox: inactive

How did CCOC(=O)c1ccc2c(c1)n(CCO)c(C)[n+]2CC do in these assays?
HT1080-NT tox: 6%; S2 tox: inactive; ATXN2 expr inh: -1%; HepG2 viability: 2%; TGFb inhibitor: -13%; HT1080 IDH1KD tx: 8%

How did COc1cc(/C=C(\C#N)C(=O)NCC2CCCO2)ccc1OCC(N)=O (stereo unspecified) do in these assays?
HT1080-NT tox: -4%; S2 tox: inactive; ATXN2 expr inh: -12%; HepG2 viability: 10µM*; TGFb inhibitor: -3%; HT1080 IDH1KD tx: 20%

How did Cc1ccc(SCCC(=O)N/N=C/c2ccccc2O)cc1 do in these assays?
HT1080-NT tox: -30%; S2 tox: inactive; ATXN2 expr inh: 25µM*; HepG2 viability: -37%; TGFb inhibitor: 3%; HT1080 IDH1KD tx: inconclusive

What do the screens show for `CCOc1ccc(S(=O)(=O)N(C(=O)c2ccncc2)c2ccc3oc(C)c(C(=O)OC)c3c2)cc1`?
HepG2 viability: -22%; TGFb inhibitor: inconclusive

What do the screens show for `C[n+]1c2cc(N)ccc2cc2ccc(N)cc21` (tested in a mixture with another compound)?
ATXN2 expr inh: 3.2µM*

Results for CCc1ccc(C(O)c2ncc(-c3cccc(C(F)(F)F)c3)[nH]2)cc1 (stereo unspecified) ?
HT1080-NT tox: 23µM*; S2 tox: inactive; ATXN2 expr inh: inconclusive; HepG2 viability: -113%; TGFb inhibitor: inconclusive; HT1080 IDH1KD tx: inconclusive

What do the screens show for `CCOC(=O)c1c(NC(=O)c2cc3ccccc3c(=O)o2)sc2c1CCCC2`?
S2 tox: inactive; ATXN2 expr inh: 9%; HepG2 viability: 4%; TGFb inhibitor: -6%

How did COC(=O)c1ccccc1NC(=O)c1cnn2c1NC(=C1CC1)C=C2C(F)F do in these assays?
HepG2 viability: 3%; TGFb inhibitor: 24%

Results for Cc1cccc(CNC(=O)C2CCC(CNS(=O)(=O)c3ccc4c(c3)CCCC(=O)N4)CC2)c1 (stereo unspecified) ?
S2 tox: inactive; ATXN2 expr inh: 1%; HepG2 viability: -20%; TGFb inhibitor: -1%

Results for Cc1c(N)cccc1C(F)(F)F ?
S2 tox: inactive; ATXN2 expr inh: 22%
